The nature of experiment [1]: small molecules captured by biotinylated probe aFSTL3 – biochemical, small-molecule microarray, fluorescence 635/667, stem cell growth factor project, primary screen (AID 1064).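 Further: measures binding of the biotinylated anti-FSTL3 antibody to printed compounds.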 To be noted: higher = more signal.
Experiment [2] in a line: binders from COS7 lysate, DM2A8 probe, primary screen, torsin A project, cell lysate, small-molecule microarray, fluorescence 635/667 (AID 1065). The note with it: higher = more signal, COS7 lysate expressing mutant human TOR1A.
A short description of experiment [3]: small molecules captured by biotinylated probe aFGF2 – biochemical, small-molecule microarray, fluorescence 635/667, stem cell growth factor project, primary screen (AID 1067).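 Further: measures binding of biotinylated aFGF2 protein to printed compounds on slides; z-score merges feature fluorescence and signal-to-noise across triplicate slides.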 To be noted: higher = more signal.
Experiment [4] in a line: small molecules captured by biotinylated probe aFGF10 – biochemical, small-molecule microarray, fluorescence 635/667, stem cell growth factor project, primary screen (AID 1071).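 Further: score merges 667 nm spot intensity and signal to noise from triplicate slides.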 The note with it: higher = more signal.
Experiment [5] deals with Neurogenic locus notch homolog protein 2 (Homo sapiens) (UniProt Q04721). Nature of the experiment: small molecules binding Notch2 protein – biochemical, small-molecule microarray, 635 nm fluorescence, stem cell growth factors, primary screen (AID 1073). To be noted: higher = more signal.
Experiment [6] deals with Pro-neuregulin-1, membrane-bound isoform (Homo sapiens) (UniProt Q02297). Nature of the experiment: small molecules binding neuregulin-1 protein – biochemical, small-molecule microarray, fluorescence 635/667, psychiatric disease protein project, primary screen (AID 1075).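 Further: score combines 667 nm spot fluorescence with signal to noise.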 To be noted: NRG1 binding, 635 nm fluorescence, higher = more signal.
Pro-neuregulin-1, membrane-bound isoform (Homo sapiens), sequence (Q02297 whole entry, looked up, the tested form may be a part, canonical isoform): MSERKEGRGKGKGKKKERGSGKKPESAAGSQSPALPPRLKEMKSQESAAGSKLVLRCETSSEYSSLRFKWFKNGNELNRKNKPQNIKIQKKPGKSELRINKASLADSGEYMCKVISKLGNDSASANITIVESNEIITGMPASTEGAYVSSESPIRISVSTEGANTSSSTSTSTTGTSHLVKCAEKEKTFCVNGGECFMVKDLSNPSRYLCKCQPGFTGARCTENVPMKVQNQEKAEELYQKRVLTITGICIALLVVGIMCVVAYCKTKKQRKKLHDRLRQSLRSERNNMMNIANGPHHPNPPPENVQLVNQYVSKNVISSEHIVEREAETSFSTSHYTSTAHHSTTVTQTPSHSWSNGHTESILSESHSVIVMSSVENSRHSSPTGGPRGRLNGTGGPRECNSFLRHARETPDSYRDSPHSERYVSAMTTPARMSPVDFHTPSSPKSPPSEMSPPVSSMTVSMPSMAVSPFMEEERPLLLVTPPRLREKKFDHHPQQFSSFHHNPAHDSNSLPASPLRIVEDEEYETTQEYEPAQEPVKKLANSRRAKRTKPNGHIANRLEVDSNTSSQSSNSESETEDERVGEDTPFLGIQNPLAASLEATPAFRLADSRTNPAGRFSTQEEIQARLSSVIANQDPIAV
The subject of experiment [7] is Neuregulin-1 EGF-like domain. Nature of the experiment: small molecules binding NRG1 EGF domain – biochemical, small-molecule microarray, 635 nm fluorescence, primary screen (AID 1081).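 Further: binding of the protein to compounds printed on small-molecule microarray slides.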 The note with it: higher = more signal.
The nature of experiment [8]: FRG1 expression reporter modulators in myotubes – cell-based, C2C12 myotubes, firefly/Renilla luciferase, luminescence, FRG1 inhibition for FSHD, primary screen (AID 1084). The note with it: FRG1 promoter luciferase, higher = more signal, called active from +8 up or from −8 down.
Experiment [9] is described as follows: small molecules captured by biotinylated probe aFST – biochemical, small-molecule microarray, fluorescence 635/667, stem cell growth factor project, primary screen (AID 1086).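 Further: score merges 667 nm fluorescence with signal-to-noise of each printed compound spot.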 The note with it: higher = more signal.
Experiment [10] in a line: binders of probe aHhip on microarray, primary screen, stem cell growth factor project, biochemical, small-molecule microarray, fluorescence 635/667 (AID 1087).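 Further: score merges spot fluorescence at 667nm with spot signal to noise ratio.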 The note with it: higher = more signal.
The subject of experiment [11] is PRMT1 (protein arginine N-methyltransferase 1). Put plainly: small molecules binding arginine methyltransferase PRMT1 – biochemical, small-molecule microarray, 635 nm fluorescence, primary screen (AID 1088).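 Further: binding of Prmt1 protein to compounds spotted on small-molecule microarray slides.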 The note with it: higher = more signal.
Experiment [12] can be described thus: growth effects on S. cerevisiae YJM789 – YJM789 clinical isolate, OD600, 24 h, basal, primary screen (AID 1089).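 Further: growth of clinical yeast isolate S. cerevisiae YJM 789 seeded 1000 cells per well; test concentration not given here.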 The note with it: higher = more signal, called active from +8 up or from −8 down.
Experiment [13] in a line: S. pombe growth modifiers, basal conditions – strain 972, OD600, 24 h, no modulator, primary screen (AID 1090).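 Further: basal condition with compound alone and no growth modifier present; test concentration not given here.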 To be noted: S. pombe 972 growth, higher = more signal, called active from +8 up or from −8 down.
Experiment [14] in a line: budding yeast growth modifiers under rapamycin – strain BY4716, OD600, 96 h, primary screen (AID 1091). Further: test concentration not given here. To be noted: S. cerevisiae BY4716 + rapamycin, higher = more signal, called active from +8 up or from −8 down.
In experiment [15] the target is Torsin-1A-interacting protein 2 (Homo sapiens) (UniProt Q8NFQ8). Nature of the experiment: small molecules binding lysate-expressed LULL1 – cell lysate, human LULL1 lysate, 635/667 nm fluorescence, primary screen (AID 1092).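 Further: probe is lysate of COS7 cells overexpressing human LULL1; score merges per-feature 667 nm fluorescence with signal-to-noise.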 To be noted: small-molecule microarray, hLULL1 lysate binding, 635 nm fluorescence; higher = more signal.
Torsin-1A-interacting protein 2 (Homo sapiens), sequence (Q8NFQ8 whole entry, looked up): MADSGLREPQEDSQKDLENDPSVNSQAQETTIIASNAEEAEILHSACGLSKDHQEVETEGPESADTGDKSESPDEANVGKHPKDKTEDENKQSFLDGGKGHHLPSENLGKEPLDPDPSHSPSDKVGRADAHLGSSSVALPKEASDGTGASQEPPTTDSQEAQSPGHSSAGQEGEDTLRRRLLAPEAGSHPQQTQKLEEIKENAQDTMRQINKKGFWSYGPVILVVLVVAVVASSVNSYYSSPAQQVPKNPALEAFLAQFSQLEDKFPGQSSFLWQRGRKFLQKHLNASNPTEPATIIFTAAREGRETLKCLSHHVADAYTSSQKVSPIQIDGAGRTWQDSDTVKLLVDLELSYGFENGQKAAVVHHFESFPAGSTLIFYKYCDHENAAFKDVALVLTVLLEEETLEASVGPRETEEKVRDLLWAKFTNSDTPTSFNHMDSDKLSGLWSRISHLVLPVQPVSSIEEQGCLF
Experiment [16] in a line: optical density change of DRC41 E. coli – strain DRC41, OD650, 24 h, E. coli filamentation project, primary screen (AID 1093).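 Further: MC1000 strain lacking acrAB efflux and sulA so SOS filamentation is blocked; test concentration not given here.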 The note with it: E. coli DRC41 growth, higher = more signal, called active from +8 up or from −8 down.
A short description of experiment [17]: probe aLefty2 binding to arrayed compounds – biochemical, biotinylated probe, 635/667 nm fluorescence, primary screen (AID 1094).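 Further: score merges spot fluorescence near 667 nm with spot signal-to-noise ratio.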 To be noted: small-molecule microarray, higher = more signal.
Experiment [18] has as its system Noggin (protein binding on small-molecule microarray). Nature of the experiment: small molecules binding Noggin protein – biochemical, 635/667 nm fluorescence, primary screen (AID 1095).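 Further: score merges 667 nm feature fluorescence with signal to noise over triplicate slides.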 To be noted: 635 nm fluorescence, higher = more signal.
The target in experiment [19] is Neurogenic locus notch homolog protein 3 (Homo sapiens) (UniProt Q9UM47). Nature of the experiment: small molecules binding NOTCH3 protein – biochemical, 635/667 nm fluorescence, primary screen (AID 1096). To be noted: small-molecule microarray, 635 nm fluorescence, higher = more signal.
Neurogenic locus notch homolog protein 3 (Homo sapiens), sequence (Q9UM47 whole entry, looked up): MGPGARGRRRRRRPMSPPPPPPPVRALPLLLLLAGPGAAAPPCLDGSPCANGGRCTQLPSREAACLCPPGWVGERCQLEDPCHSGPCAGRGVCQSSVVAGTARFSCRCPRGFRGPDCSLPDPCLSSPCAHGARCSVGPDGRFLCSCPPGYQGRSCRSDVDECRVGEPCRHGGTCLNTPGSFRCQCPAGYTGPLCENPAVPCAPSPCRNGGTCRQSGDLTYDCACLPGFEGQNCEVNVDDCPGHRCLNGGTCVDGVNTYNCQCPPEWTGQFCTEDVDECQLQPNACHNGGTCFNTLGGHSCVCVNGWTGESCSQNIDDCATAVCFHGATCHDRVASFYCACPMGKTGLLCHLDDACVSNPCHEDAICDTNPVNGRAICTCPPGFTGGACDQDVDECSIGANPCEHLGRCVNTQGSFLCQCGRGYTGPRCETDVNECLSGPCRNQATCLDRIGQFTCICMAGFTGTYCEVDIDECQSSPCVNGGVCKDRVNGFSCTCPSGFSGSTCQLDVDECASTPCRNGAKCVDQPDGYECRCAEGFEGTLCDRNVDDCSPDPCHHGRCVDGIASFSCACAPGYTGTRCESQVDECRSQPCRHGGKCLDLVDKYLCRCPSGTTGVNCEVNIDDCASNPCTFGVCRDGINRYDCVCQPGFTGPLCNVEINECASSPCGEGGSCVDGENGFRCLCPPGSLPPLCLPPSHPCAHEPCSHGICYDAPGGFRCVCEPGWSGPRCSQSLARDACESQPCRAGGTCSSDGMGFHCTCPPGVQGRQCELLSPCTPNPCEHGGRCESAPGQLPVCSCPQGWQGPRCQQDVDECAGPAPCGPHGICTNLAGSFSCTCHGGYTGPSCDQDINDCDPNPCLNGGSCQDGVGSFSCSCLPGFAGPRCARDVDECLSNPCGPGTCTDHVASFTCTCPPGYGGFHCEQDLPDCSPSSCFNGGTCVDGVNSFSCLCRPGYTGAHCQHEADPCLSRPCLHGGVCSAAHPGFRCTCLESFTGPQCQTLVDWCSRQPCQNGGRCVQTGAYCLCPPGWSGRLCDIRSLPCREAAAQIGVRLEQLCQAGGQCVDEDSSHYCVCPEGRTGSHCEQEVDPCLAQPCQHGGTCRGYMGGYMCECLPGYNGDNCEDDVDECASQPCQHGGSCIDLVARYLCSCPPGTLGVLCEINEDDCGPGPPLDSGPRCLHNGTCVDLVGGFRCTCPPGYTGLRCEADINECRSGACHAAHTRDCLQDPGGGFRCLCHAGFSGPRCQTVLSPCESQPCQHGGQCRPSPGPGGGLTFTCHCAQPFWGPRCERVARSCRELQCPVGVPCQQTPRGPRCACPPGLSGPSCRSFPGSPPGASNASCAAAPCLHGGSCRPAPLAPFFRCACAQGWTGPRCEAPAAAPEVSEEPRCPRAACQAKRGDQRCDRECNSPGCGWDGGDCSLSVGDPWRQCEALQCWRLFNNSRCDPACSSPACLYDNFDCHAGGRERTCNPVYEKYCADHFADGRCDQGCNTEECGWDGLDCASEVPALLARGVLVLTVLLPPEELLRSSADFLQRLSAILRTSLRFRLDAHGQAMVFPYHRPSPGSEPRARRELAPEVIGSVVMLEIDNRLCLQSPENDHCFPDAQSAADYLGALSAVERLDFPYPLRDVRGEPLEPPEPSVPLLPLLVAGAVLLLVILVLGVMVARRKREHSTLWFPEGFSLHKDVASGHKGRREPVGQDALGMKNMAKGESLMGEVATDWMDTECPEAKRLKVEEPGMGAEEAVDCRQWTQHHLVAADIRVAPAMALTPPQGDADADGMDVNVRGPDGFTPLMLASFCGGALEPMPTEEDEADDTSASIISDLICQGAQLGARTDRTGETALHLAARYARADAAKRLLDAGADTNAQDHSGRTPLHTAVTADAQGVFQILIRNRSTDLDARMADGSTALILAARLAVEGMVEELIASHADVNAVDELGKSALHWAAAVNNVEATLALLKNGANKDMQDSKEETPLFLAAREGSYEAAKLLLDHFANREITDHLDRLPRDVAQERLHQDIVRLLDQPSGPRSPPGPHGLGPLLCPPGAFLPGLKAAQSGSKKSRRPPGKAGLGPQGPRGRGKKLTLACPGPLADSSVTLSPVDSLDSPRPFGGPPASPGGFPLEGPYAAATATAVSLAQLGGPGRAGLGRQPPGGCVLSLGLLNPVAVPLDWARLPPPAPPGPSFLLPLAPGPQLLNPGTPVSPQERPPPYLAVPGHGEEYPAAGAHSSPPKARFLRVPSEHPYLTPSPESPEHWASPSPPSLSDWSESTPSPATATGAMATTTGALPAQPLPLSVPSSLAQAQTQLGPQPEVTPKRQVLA
Experiment [20] can be described thus: probe aEGFR binding to arrayed compounds – biochemical, biotinylated probe, 635/667 nm fluorescence, primary screen (AID 1097).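 Further: probe is a biotinylated anti-EGFR antibody binding compounds printed on slides; score combines fluorescence near 667 nm and signal to noise of each spot.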 To be noted: small-molecule microarray, higher = more signal.

Active and inactive are the calls of the source.

Regarding `COc1ccccc1CN1C(=O)c2ccccc2[C@@H](C(=O)NCCN2CCOCC2)[C@@H]1c1ccc(CO)cc1`, the composite z-score was 0.109 in [1]; -0.267 in experiment [2]; -0.0999 in [3]; 0.539 in experiment [4]; 0.159 in experiment [5]; 1.01 in experiment [6]. Also, the composite z-score in experiment [7] was 1.47; in experiment [9], -0.2; in experiment [10], -0.169; in [11] it was 0.663; in [15], 3.32; in experiment [17] it was -0.0948. The composite z-score in experiment [18] was 0.025; in experiment [19], 0.209; in [20], -0.156. The z-score is -2.69 (inactive) in experiment [8]; -0.884 (inactive) in experiment [12]; 0.067 (inactive) in [13]; -0.805 (inactive) in experiment [14]; 0.339 (inactive) in experiment [16].
Regarding `COC(=O)[C@@]1(Cc2ccc(OC)cc2)[C@H]2c3cc(C(=O)N4CCCC4)n(Cc4cc(F)cc5c4OCOC5)c3C[C@H]2CN1C(=O)c1ccccc1`, the composite z-score in experiment [1] was 0.152; in experiment [2], -0.0429; in experiment [3], 0.275; in experiment [4], 0.535; in experiment [5], 1.74; in [6], 2.29. For the same compound, the composite z-score was 1.28 in experiment [7]; 0.83 in experiment [9]; 1.14 in [10]; -0.829 in experiment [11]; 3.27 in experiment [15]; 0.499 in [17]. Also, the composite z-score was -0.307 in experiment [18], 0.77 in [19] and 0.241 in experiment [20]. Further, the z-score in experiment [8] is 1.61 (inactive); in experiment [12] it was -0.0795 (inactive); in experiment [13] it was -0.87 (inactive); in [14], 0 (inactive); in experiment [16], -1.28 (inactive).
In the case of `Cc1cc(C)c(C(O)C2C=CC3C(=O)N(C)C(=O)C3N2Nc2ccccc2)c(C)c1` (stereo not given), the composite z-score in [1] stood at 1.19; in experiment [2], 0.732; in experiment [3], 0.462; in experiment [4], 0.93; in [5] it was 1.64; in experiment [6], 1.26. For the same compound, the composite z-score was found to be 1.27 in experiment [7]; 2.01 in experiment [9]; 0.872 in experiment [10]; 0.378 in experiment [11]; 2.41 in experiment [15]; 1.24 in [17]. Moreover, the composite z-score in experiment [18] was found to be 0.0355; in experiment [19] it was 0.533; in [20], 0.907. Also, the z-score is 0.016 (inactive) in [8]; -0.304 (inactive) in [12]; 0.569 (inactive) in experiment [13]; -0.448 (inactive) in experiment [14]; -1.32 (inactive) in experiment [16].
`CCOC(=O)C[C@H]1[C@H](OC(=O)c2ccc(-c3ccccc3)cc2)[C@@H](NC(=O)c2ccc(-c3ccccc3)cc2)c2cc(OCCCO)ccc2N1C(=O)Cc1ccc(OC)cc1`: the composite z-score in experiment [1] was -0.263; in experiment [2], -0.0676; in [3], -0.0525; in [4], 0.0168; in experiment [5], 0.306; in experiment [6], 0.168. For the same compound, the composite z-score in [7] is -0.489; in [9], 0.425; in experiment [10], -0.226; in experiment [11], -0.007; in [15] it was 0.856; in experiment [17] it was -0.0196. Further, the figures for the composite z-score in [18], in [19] and in experiment [20] were -0.31, -0.166 and -0.0505, respectively. Also, the z-score in experiment [8] is 0.712 (inactive); in experiment [12], -0.907 (inactive); in [13], 0.321 (inactive); in [14], 0.16 (inactive); in [16], -0.963 (inactive).
With `[N-]=[N+]=NCc1ccccc1[C@@H]1OC(c2ccc(OCCCO)cc2)=N[C@]1(Cc1ccccc1)C(=O)N1CCCCC1`, the composite z-score in [1] was found to be 0.49; in experiment [2], 1.1; in [3], 0.0703; in experiment [4] it was 1.05; in experiment [5], 1.5; in experiment [6], 1.18. For the same compound, the composite z-score in [7] is 1.12; in experiment [9], 1.49; in experiment [10], 0.212; in experiment [11], 1.15; in experiment [15], 2.74; in [17], 0.332. The composite z-score in [18] stood at 1.46; in experiment [19], 1.07; in experiment [20] it was 0.193. The z-score in experiment [8] was -1.03 (inactive); in [12], -0.202 (inactive); in experiment [13], -1.09 (inactive); in experiment [14], 1.66 (inactive); in experiment [16], 1.47 (inactive).

Source of the values: PubChem BioAssay.
